Values without a mark were called inactive. Records with an inconclusive call do not appear. Active and inactive are the calls of the source. Calls come from the whole dose curve; as a rule, active = well fitted curve in the direction sought with a large enough effect in the repeat runs; inconclusive = weak or mixed curves; inactive = no such curve, though single readings can be large; an effect the other way counts as inactive or inconclusive.

From PubChem BioAssay (Tox21) come the findings set out here.

The nature of experiment [1]: Human pregnane X receptor (PXR) small molecule agonists, qHTS cell viability counter screen (AID 1346977). Note: nearly all actives have a fitted effect of over 50% in size. The gist of the method:
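Viability counter screen: CellTiter-Fluor signal in PXR-Luc HepG2 cells, 24hr compound exposure, 37C, 5% CO2.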
Background: In qHTS, concentration-response curves come from the screen itself.

Experiment [2] is described as follows: Caspase-3/7 induction in CHO-K1 cells by small molecules, qHTS cell viability counter screen (AID 1346979). Note: nearly all actives have a fitted effect of over 35% in size. Note: potency is the fitted concentration of half-maximal effect. Summed up:
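Viability readout by fluorescence (CellTiter-Fluor) on wild-type CHO-K1 cells exposed for 16hr at 37C and 5% CO2 to compounds delivered in DMSO; reagent incubated 1hr before reading.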

Experiment [3] in a line: Caspase-3/7 induction in CHO-K1 cells by small molecules, qHTS assay (AID 1346980). Note: nearly all actives have a fitted effect of over 15% in size. Summed up: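 Wild-type CHO-K1 cells exposed to compounds for 17hr at 37 C, 5% CO2. Caspase-3/7 activity then measured by Caspase-Glo 3/7 luminescence after 30min at room temperature.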
Experiment [4] deals with Cytochrome P450 2D6 (Homo sapiens) (UniProt P10635). Briefly: Cytochrome P450 Family 2 Subfamily D Member 6 (CYP2D6) small molecule antagonists: luciferase reporter qHTS assay (AID 1671196). Note: nearly all actives have a fitted effect of over 50% in size. Note: potency is the fitted concentration of half-maximal effect. Summed up: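 Inhibition of CYP2D6 was gauged by loss of luminescence, since light produced tracks the luciferin generated from a proluciferin substrate. A 10 min room-temperature preincubation preceded 1 h NADPH-supported turnover.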

Experiment [5] addresses Cytochrome P450 2C9 (Homo sapiens) (UniProt P11712). Briefly: Cytochrome P450 Family 2 Subfamily C Member 9 (CYP2C9) small molecule antagonists: luciferase reporter qHTS assay (AID 1671198). Note: nearly all actives have a fitted effect of over 50% in size. Note: potency is the fitted concentration of half-maximal effect. The gist of the method:
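P450-Glo proluciferin substrate with CYP2C9 enzyme; 10 min RT preincubation, then NADPH regeneration 1 h at 37C; luciferin detection reagent 20 min RT, luminescence in relative luminescence units.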
For orientation: In a reporter assay the amount or activity of a reporter protein is the signal.

Experiment [6] addresses Cytochrome P450 1A2 (Homo sapiens) (UniProt P05177). Briefly: Cytochrome P450 Family 1 Subfamily A Member 2 (CYP1A2) small molecule antagonists: luciferase reporter qHTS assay (AID 1671199). Note: nearly all actives have a fitted effect of over 50% in size. Note: potency is the fitted concentration of half-maximal effect. The gist of the method:
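Signal from luciferin formed by CYP1A2 from a proluciferin substrate is read as luminescence, expressed in relative luminescence units. Compounds sit with enzyme 10 min, NADPH-driven reaction runs 1 h, all at room temperature.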

Experiment [7] concerns the target Voltage-gated inwardly rectifying potassium channel KCNH2 (Homo sapiens) (UniProt Q12809). Briefly: Human Ether-a-go-go-Related Gene (hERG) channel small molecule antagonists: fluorescence cell-based qHTS assay (AID 1671200). The gist of the method: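 Thallium served as the potassium surrogate; its influx into dye-loaded U2OS cells carrying the channel was measured by fluorescence over 2 min.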
On the technique in general: The hERG channel carries a current that helps repolarise heart muscle cells.

Experiment [8] addresses Cytochrome P450 3A4 (Homo sapiens) (UniProt P08684). Briefly: Cytochrome P450 Family 3 Subfamily A Member 4 (CYP3A4) small molecule antagonists: luciferase reporter qHTS assay (AID 1671201). The gist of the method: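 Relative luminescence units after 20 min with luciferin detection reagent served as read-out. Beforehand, CYP3A4 turned over a proluciferin substrate for 1 h at room temperature with NADPH regeneration, following 10 min compound preincubation.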

Experiment [9] in a line: Caspase-3/7 induction in HepG2 cells by small molecules, qHTS assay (AID 1346978). Note: nearly all actives have a fitted effect of over 15% in size. Summed up:
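Wild-type HepG2 cells, 2,000/well, settled 5 hr at 37 C and 5% CO2, then compound-treated for 17 hr; caspase-3/7 activity read by luminescent Caspase-Glo 3/7 after 30 min at room temperature.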

Experiment [10] is described as follows: Caspase-3/7 induction in HepG2 cells by small molecules, qHTS cell viability counter screen (AID 1346981). Note: series mostly up to about 92 µM; nearly all actives have a fitted effect of over 30% in size. Summed up:
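Counter screen for cytotoxicity: HepG2 exposed 16 hr to compounds, then CellTiter-Fluor viability signal (fluorescence, 1 hr reagent incubation).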

Experiment [11] addresses Nuclear receptor subfamily 1 group I member 2 (Homo sapiens) (UniProt O75469). The experiment in a line: Human pregnane X receptor (PXR) small molecule agonists, qHTS assay (AID 1346982). Note: nearly all actives have a fitted effect of over 35% in size. Note: potency is the fitted concentration of half-maximal effect. The gist of the method:
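Luminescence (ONE-Glo, 30 min RT) after 24 hr compound exposure of PXR-Luc HepG2 cells; cells rested 5 hr post-plating in 5% charcoal-stripped FBS medium.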

Experiment [12] has the same target. The experiment in a line: CYP3A4 induction through human pregnane X receptor (PXR) by small molecules, qHTS assay (AID 1346984). Note: nearly all actives have a fitted effect of over 40% in size. The gist of the method:
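DPX-2 reporter cells; 24h cpd, 37C; Luciferin-IPA 3uM final x3h; One-Glo 30 min RT; lumi read.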

The target in experiment [13] is Cytochrome P450 2C19 (Homo sapiens) (UniProt P33261). The experiment in a line: Cytochrome P450 Family 2 Subfamily C Member 19 (CYP2C19) small molecule antagonists: luciferase reporter qHTS assay (AID 1671197). Note: nearly all actives have a fitted effect of over 65% in size. Note: potency is the fitted concentration of half-maximal effect. The gist of the method: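 Quantitative high-throughput screen of the Tox21 library using CYP2C19 with proluciferin substrate. Reaction: NADPH regeneration, 37C, 1 h, after 10 min compound preincubation at room temperature. Readout: luminescence.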

Experiment [14] has as its target Nuclear receptor subfamily 1 group I member 2 (Rattus norvegicus) (UniProt Q9R1A7). The experiment in a line: Rat pregnane X receptor (rPXR) activation by small molecules, qHTS assay (AID 1346983). Note: nearly all actives have a fitted effect of over 20% in size. The conditions noted are these: rPXR luciferase reporter cells, One-Glo luminescence, 24 h; max activation: hits give high values. The gist of the method:
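Cell-based rPXR activation assay: rPXR cells, 2,000 per well, rested 5hr at 37 C, then exposed to compounds in DMSO for 24 hr at 37 C. Luciferase activity read by One-Glo luminescence after 30 min at room temperature.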

Experiment [15] concerns the target Nuclear receptor subfamily 1 group I member 2 (Homo sapiens) (UniProt O75469). The experiment in a line: Human pregnane X receptor (PXR) activation by small molecules, qHTS assay (AID 1346985). Note: nearly all actives have a fitted effect of over 40% in size. The gist of the method: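 DPX-2 cells (HepG2 co-transfected with a PXR response element and a CYP3A4-promoter luciferase construct) were seeded at 2,000 per well, rested 5 hr at 37C, then exposed to DMSO-dissolved compounds for 24 hr. Activation was read as luciferase luminescence.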
% is set by controls: 0 for no effect and ±100 for the full control effect.

Chain of Cytochrome P450 1A2 (Homo sapiens) (P05177 whole entry, looked up): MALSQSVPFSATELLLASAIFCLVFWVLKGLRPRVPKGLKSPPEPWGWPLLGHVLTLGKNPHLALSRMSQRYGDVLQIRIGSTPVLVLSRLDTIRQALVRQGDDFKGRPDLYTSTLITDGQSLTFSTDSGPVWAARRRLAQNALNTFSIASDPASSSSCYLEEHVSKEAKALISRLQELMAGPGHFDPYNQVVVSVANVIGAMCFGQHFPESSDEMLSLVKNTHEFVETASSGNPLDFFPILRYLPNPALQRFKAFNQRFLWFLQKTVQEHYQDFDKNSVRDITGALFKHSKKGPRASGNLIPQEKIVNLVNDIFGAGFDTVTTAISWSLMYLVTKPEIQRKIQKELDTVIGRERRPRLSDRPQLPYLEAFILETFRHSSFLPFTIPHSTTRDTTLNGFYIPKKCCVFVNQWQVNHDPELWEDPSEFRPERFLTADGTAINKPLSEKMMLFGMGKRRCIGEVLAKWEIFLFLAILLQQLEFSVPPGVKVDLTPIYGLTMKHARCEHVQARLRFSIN
Chain of Cytochrome P450 2D6 (Homo sapiens) (P10635 whole entry, looked up): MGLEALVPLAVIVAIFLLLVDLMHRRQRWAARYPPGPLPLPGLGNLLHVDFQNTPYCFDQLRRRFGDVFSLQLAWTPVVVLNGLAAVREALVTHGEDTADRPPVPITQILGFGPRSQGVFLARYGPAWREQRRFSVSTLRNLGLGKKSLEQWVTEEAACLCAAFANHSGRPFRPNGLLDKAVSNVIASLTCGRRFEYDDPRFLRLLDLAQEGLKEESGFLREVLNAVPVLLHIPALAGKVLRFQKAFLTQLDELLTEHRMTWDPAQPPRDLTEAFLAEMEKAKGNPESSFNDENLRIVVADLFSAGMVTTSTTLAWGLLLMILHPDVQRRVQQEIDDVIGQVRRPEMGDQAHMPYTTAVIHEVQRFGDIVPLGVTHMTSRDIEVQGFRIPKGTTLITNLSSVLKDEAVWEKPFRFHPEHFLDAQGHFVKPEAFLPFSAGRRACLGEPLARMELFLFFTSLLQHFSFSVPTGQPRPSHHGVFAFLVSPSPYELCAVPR
Chain of Cytochrome P450 2C19 (Homo sapiens) (P33261 whole entry, looked up): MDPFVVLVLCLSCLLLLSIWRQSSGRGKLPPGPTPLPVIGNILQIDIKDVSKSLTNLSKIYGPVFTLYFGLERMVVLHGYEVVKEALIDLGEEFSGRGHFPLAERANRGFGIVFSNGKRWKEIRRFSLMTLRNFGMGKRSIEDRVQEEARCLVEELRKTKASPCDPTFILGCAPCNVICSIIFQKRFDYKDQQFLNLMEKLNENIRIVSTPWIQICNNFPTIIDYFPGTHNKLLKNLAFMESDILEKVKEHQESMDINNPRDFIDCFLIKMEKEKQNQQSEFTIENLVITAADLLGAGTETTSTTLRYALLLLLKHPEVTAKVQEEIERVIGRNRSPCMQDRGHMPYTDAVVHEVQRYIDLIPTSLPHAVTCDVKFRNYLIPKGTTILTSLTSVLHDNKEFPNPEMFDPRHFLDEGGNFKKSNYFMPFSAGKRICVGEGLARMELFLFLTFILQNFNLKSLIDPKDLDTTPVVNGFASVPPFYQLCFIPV
Chain of Cytochrome P450 3A4 (Homo sapiens) (P08684 whole entry, looked up): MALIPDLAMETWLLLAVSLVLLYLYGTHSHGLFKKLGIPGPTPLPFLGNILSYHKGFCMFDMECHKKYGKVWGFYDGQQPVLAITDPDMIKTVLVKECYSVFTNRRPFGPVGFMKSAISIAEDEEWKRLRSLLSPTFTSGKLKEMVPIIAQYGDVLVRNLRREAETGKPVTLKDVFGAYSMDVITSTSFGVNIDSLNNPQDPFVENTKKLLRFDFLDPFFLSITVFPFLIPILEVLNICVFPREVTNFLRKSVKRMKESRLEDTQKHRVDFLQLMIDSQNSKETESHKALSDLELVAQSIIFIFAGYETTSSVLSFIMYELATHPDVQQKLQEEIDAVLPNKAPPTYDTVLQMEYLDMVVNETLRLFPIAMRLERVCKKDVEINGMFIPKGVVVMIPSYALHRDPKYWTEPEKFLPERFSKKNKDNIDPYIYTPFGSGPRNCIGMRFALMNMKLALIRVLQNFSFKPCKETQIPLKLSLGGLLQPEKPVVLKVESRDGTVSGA
Chain of Cytochrome P450 2C9 (Homo sapiens) (P11712 whole entry, looked up): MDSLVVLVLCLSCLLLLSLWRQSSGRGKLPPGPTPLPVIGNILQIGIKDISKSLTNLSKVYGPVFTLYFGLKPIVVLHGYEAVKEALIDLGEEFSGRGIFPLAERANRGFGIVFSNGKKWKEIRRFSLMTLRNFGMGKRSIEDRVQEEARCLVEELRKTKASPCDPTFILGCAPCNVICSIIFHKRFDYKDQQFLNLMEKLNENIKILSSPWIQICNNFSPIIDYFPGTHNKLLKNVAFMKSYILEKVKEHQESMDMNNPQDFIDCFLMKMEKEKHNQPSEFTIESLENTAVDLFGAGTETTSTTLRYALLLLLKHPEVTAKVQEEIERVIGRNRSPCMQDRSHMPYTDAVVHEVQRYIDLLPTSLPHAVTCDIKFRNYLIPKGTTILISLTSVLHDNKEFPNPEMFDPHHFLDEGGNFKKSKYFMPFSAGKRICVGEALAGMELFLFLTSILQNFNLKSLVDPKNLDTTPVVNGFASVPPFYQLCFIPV
Chain of Nuclear receptor subfamily 1 group I member 2 (Homo sapiens) (O75469 whole entry, looked up): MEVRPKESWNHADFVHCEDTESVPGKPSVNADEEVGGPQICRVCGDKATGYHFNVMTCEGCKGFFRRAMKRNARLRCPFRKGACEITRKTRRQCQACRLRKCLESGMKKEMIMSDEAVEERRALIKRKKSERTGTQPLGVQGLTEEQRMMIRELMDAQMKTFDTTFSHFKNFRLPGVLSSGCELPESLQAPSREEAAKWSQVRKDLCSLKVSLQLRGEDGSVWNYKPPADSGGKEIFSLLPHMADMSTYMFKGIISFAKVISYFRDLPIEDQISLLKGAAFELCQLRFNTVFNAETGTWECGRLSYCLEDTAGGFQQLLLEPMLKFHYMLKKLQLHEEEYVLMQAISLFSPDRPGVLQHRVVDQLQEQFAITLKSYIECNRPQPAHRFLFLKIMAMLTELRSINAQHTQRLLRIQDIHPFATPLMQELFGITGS
Chain of Voltage-gated inwardly rectifying potassium channel KCNH2 (Homo sapiens) (Q12809 whole entry, looked up): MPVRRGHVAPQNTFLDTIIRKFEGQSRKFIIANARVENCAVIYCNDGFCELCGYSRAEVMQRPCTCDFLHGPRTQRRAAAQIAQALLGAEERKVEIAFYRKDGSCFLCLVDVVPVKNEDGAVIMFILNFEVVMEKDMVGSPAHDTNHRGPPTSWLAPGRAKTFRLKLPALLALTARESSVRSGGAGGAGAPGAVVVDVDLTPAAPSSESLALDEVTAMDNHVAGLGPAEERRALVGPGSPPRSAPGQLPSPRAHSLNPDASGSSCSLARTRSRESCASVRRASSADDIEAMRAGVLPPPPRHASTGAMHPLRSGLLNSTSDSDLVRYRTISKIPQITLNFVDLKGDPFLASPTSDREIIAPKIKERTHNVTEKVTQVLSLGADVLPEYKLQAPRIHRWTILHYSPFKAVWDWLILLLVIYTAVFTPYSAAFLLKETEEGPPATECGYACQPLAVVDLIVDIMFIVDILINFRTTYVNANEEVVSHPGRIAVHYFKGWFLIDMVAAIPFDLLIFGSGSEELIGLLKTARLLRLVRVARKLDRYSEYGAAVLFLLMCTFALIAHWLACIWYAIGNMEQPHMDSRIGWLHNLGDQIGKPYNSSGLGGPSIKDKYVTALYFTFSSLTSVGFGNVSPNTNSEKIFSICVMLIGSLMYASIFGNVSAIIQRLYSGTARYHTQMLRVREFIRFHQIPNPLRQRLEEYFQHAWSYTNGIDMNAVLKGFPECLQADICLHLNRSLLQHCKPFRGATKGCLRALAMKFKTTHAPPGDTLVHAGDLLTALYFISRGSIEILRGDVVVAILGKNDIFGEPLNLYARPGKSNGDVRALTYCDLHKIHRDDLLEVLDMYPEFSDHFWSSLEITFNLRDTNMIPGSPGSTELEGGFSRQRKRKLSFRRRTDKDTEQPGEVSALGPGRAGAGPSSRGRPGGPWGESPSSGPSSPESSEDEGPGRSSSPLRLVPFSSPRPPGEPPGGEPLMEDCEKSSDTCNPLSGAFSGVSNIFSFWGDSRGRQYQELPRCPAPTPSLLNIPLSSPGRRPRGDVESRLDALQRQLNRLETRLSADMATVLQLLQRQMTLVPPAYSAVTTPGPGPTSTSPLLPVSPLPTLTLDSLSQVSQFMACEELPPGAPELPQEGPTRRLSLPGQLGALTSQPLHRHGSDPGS
Chain of Nuclear receptor subfamily 1 group I member 2 (Rattus norvegicus) (Q9R1A7 whole entry, looked up): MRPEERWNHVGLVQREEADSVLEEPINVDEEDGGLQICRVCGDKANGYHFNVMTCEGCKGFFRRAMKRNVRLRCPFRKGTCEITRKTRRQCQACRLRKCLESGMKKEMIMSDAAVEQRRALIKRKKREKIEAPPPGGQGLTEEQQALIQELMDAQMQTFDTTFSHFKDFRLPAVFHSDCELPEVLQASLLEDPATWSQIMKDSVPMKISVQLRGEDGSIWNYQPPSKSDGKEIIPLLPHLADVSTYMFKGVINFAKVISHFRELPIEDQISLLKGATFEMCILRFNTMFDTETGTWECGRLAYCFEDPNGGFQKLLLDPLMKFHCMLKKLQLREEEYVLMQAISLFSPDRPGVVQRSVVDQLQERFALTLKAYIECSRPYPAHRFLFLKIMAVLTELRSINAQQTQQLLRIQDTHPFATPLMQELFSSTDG

As for `C=COCC1CCC(COC=C)CC1` (configuration not stated), the Potency result in experiment [1], in experiment [2], in experiment [4], in experiment [5], in experiment [6] and in [7] was “inactive” throughout. Also, in experiment [8], the Potency entry is “inactive”. Moreover, the molecule was classed as inactive in [3].
As to `CCC(C)(CCCC(C)C)OC(C)=O` (configuration not stated), the call in [9] and in experiment [3] was inactive. Moreover, the Potency entry in [2], in [10], in [11], in experiment [4], in experiment [5] and in experiment [6] was “inactive” each time. In addition, the Potency entry in [7] and in experiment [8] was “inactive” each time.
Consider `CC(=O)O[C@@]12CO[C@@H]1C[C@H](O)[C@@]1(C)C(=O)[C@H](O)C3=C(C)[C@@H](OC(=O)[C@H](O)[C@@H](NC(=O)OC(C)(C)C)c4ccccc4)C[C@@](O)([C@@H](OC(=O)c4ccccc4)[C@H]21)C3(C)C`, for which the Potency entry in experiment [1], in [12], in experiment [13], in [5], in [6] and in experiment [7] was “inactive” each time. In addition, the Potency in experiment [2] is 11.9 µM (active); in experiment [4], 38.9 µM (active). In [3], the molecule was called inactive.
Regarding `O=C(c1ccccc1)C1(O)CCCCC1`, the Potency entry in experiment [1], in experiment [2], in [10], in experiment [4], in experiment [7] and in [8] was “inactive” in each case. Besides, in experiment [3], the outcome was inactive. The figures for the Potency in experiment [13] and in [5] were 11.2 µM (active) and 35.6 µM (active), respectively.
Consider `[K+]`, for which the result in experiment [9] and in experiment [3] was inactive. Moreover, the Potency result in experiment [2], in [10], in [4], in experiment [13], in experiment [5] and in experiment [6] was “inactive” each time. In addition, the Potency entry in experiment [8] is “inactive”.
Take `C[N+](C)(CCOc1ccccc1)Cc1cccs1`: the Potency result in [1], in [2], in experiment [13], in experiment [5], in experiment [6] and in experiment [8] was “inactive” in each case. Besides, in experiment [3], the outcome was inactive. Also, the Potency in [4] was 0.195 µM (active).
Turning to `CC(N)C12CC3CC(CC(C3)C1)C2` (configuration not stated), the Potency result in experiment [1], in experiment [2], in [11], in experiment [12], in experiment [15] and in [13] was “inactive” in each case. Moreover, the Potency entry in experiment [5], in experiment [6], in [7] and in experiment [8] was “inactive” throughout. In experiment [3], the molecule was called inactive. Besides, in experiment [14], the max activation is 8.41%.
For `NS(=O)(=O)Cc1noc2ccccc12`, the Potency result in experiment [1], in [2], in experiment [10], in [13], in [6] and in experiment [7] was “inactive” each time. Besides, the molecule was called inactive in experiment [3]. Besides, the max activation in [14] was -2.52%.
`COc1cc(C(=O)OC(COCCC(C)C)CN2CCOCC2)cc(OC)c1OC` (configuration not stated): the Potency entry in experiment [1], in experiment [2], in experiment [10], in [6] and in [7] was “inactive” throughout. For the same molecule, the molecule was classed as inactive in experiment [3]. The values for the Potency in experiment [13] and in experiment [5] were 3.47 µM (active) and 3.09 µM (active), respectively.
`CCNS(=O)(=O)c1ccc(C)cc1`: the Potency result in [1], in experiment [2], in experiment [10], in [5], in experiment [7] and in experiment [8] was “inactive” throughout. Also, the result in experiment [3] was inactive. The Potency in experiment [13] is 20.6 µM (active); in experiment [6], 41.1 µM (active).
As to `O=C1c2ccccc2C(=O)c2cc(O)ccc21`, the outcome in [9] and in experiment [3] was inactive. The Potency result in experiment [2] and in experiment [7] was “inactive” in each case. For the same molecule, the Potency was 17.2 µM (active) in experiment [11], 22.5 µM (active) in experiment [13], 25.2 µM (active) in experiment [5] and 7.11 µM (active) in [6].
Regarding `C=CN1CCCCCC1=O`, the Potency result in experiment [1], in experiment [2], in experiment [10], in [4], in experiment [13] and in experiment [5] was “inactive” each time. Besides, the Potency result in experiment [7] and in experiment [8] was “inactive” each time. Also, in experiment [3], the molecule was called inactive.
